For 43 molecules, activity change, negative = inhibition results are on record in PubChem BioAssay AID2472 (National Center for Advancing Translational Sciences (NCATS), 2010).

“And” between values parts separate entries of the source, which are not always exact repeats. Identical values can stand only once. Among all 290,000 compounds or so, about 2,000 (0.69%) were called active. The list comes from a sample in which actives are over-represented; it also holds similar structures and randomly drawn compounds. A number with no mark means an inactive call. Rule as the data show it: active = activity change below about -30%; inactive = the rest, inconclusive results apart.
% is scaled to controls: 0 for no effect and ±100 for the full control effect.

The nature of the experiment: qHTS Assay for Inhibitors of Fructose-1,6-bisphosphate Aldolase from Giardia Lamblia: Coupling assay counterscreen. The settings on record: coupling enzyme system counterscreen, AmpLite Red fluorescence; at 58.2 µM (top of the series). From the text:
MLPCN Grant: MH085699-01 Assay Provider: Osnat Herzberg, University of Maryland NCGC Assay Overview: The objective of this project is to obtain compounds that inhibit Giardia lamblia growth. G. lamblia is a human pathogen which afflicts impoverished nations; it is the most common cause of outbreaks of diarrhea in the United States. During the course of our study of potential drug targets in Giardia, we have identified the Class II (Zn2+ functions in electrophilic catalysis) fructose-1,6-bisphosphate aldolase (FBPA) as an excellent candidate for drug targeting. FBPA is a key glycolytic pathway enzyme, essential for G. lamblia survival. The human FBPA belongs to the Class I aldolases, which have a different substrate binding site structure and a radically different catalytic mechanism (employing a lysine-Schiff base intermediate). Therefore, affinity-based or mechanism-based inhibitors of the Giardia FBPA are expected not to interfere with the catalytic function of the human FBPA. A glyceraldehyde-3-phosphate dehydrogenase/triose phosphate isomerase/NAD/arsenate coupled assay was adapted to the 1536-well HTP format for use in the primary screen. This was done by coupling it to a diaphorase/resazurin/resorufin reaction that can be monitored by fluorescence (excitation, 544 nm; emission, 590 nm). Compounds identified in this screen will be further evaluated by coupling the […]/triose phosphate isomerase/NADH assay to a phenazine methosulfate/tetranitroblue tetrazolium color reaction. False positives due to the dehydrogenases and diaphorase inhibition will be eliminated, and selectivity assay will triage inhibitors of mammalian triose phosphate isomerase and the Class I FBPA. G. lamblia FBPA inhibitors identified by the in vitro analyses will be examined for growth inhibition of Giardia trophozoites, and for cytotoxicity in human cells. This assay specifically addresses whether activity observed in the primary screen (AID 2451) is related to inhibition of the coupling assay used, as opposed to inhibition of aldolase. Actives in this assay are considered inconclusive for activity against aldolase.
NCGC Assay Protocol: Step,Parameter,Value,Description 1,Coupling enzyme reagent,2 uL,glyceraldehyde-3-phosphate 2,Compound,23 nL,3.68 nM-57.5 uM final concentration 3,Time,10 min,RT Incubation 4,Substrate/detection Reagent,2 uL,Substrate + enzyme coupling system + AmpLite Red kit 5,Time,20 min,RT Incubation 6,Detector,525 nm/598 nm (Fluorescence),ViewLux Fluorescence Read (Read 1) Notes: 1,Medium-binding black solid-bottom Kalypsys plates. FRD or Kalypsys dispenser. 2,Compound Library (10 mM ,1:5 dilution). Pin-transferred for a [final] range of 3.68 nM-57.5 uM. 3,RT incubation 4,FRD or Kalypsys dispenser, 2 uL of reaction mixture. Bottle kept at 4C and covered in foil to protect from light. 5,RT incubation 6,ViewLux Protocol 1194; Excitation filter wheel A (525/20 Pol; BODIPY TMR FP), Emission filter wheel B (598/25 S; BODIPY TMR FP S). Keywords: Fructose-bisphosphate aldolase, FBPA , Giardia lamblia , Giardia, HTS, Inhibitors
For `COc1cccc(-n2cc3c(c2-c2ccccc2)c(=O)n(C)c(=O)n3C)c1`, the activity change, negative = inhibition was -16.5%.
Consider `O=C1C2C(c3ccccc3)CC=CC2C(c2ccoc2)N1Cc1ccccc1` (stereo not drawn), for which the activity change, negative = inhibition was 8.25%.
To `Cc1ccc(OCC(=O)NC(C)c2ccccc2)c([N+](=O)[O-])n1` (stereo not drawn) belongs 0.28%.
For `CN(C)c1ccc(S(=O)(=O)NCC(=O)NCC2CCCCC2)cc1[N+](=O)[O-]`, the activity change, negative = inhibition was -0.658%.
To `Cc1cccc(/C=N/NC(=O)CNc2cccc3ccccc23)n1` belongs -46.7% (active); to `CCCCn1c(SCC(=O)N2CCOCC2)nc2c1c(=O)n(C)c(=O)n2C`, -0.5%.
Consider `COc1cnc(SCc2ccc(Cl)c(Cl)c2)nc1Cl`, for which the activity change, negative = inhibition is 1.35%.
To `Cc1ccc(C23CC4CC(CC(C(=O)NCC(=O)O)(C4)C2)C3)cc1` belongs 6.61%; to `Cc1cc2c(c(=O)n1Cc1ccccc1)C1O[C@](CCCCN3C(=O)c4ccccc4C3=O)(Cc3ccccc31)O2`, -1.41%.
To `COc1ccc2oc(=O)c(C(=O)NCc3ccccn3)cc2c1` belongs -2.85%; to `Cc1cccc2c3c(ccc12)C1=C(C(=O)C3=O)C(C)CO1` (stereo not drawn), -60.2% (active); to `Cn1c(CCN2CCCC2)nc2cc(NS(=O)(=O)c3ccccc3)ccc21`, -1.06%.
Take `C=C1/C(=C\C=C2\CCCC3(C)C2CCC3C(C)/C=C/C(O)C2CC2)CC(O)CC1O` (stereo not drawn): the activity change, negative = inhibition was -0.462%.
As for `Cc1ccc(CSCCNC(=O)CN(c2ccc(F)cc2)S(C)(=O)=O)cc1`, the activity change, negative = inhibition is -1.38%.
`CNC(=S)NNC(=O)c1oc2nc(-c3ccccc3)cc(-c3ccco3)c2c1N`: the activity change, negative = inhibition is -33.1% (active).
The value for `C[C@@H](O)[C@@H]1NC(=O)[C@H](CCCCN)NC(=O)[C@H](Cc2c[nH]c3ccccc23)NC(=O)[C@H](Cc2ccccc2)NC(=O)[C@H](Cc2ccccc2)NC(=O)[C@H](CC(N)=O)NC(=O)[C@H](CCCCN)NC(=O)[C@@H](NC(=O)[C@@H]2CCCN2)CSSC[C@@H](C(=O)N[C@@H](CCCCN)C(=O)O)NC(=O)[C@H](CO)NC(=O)[C@H](CO)NC(=O)[C@H](Cc2ccccc2)NC1=O` was -0.403%.
To `Cc1ccccc1-n1nc(C)c2c1N=C1C(Cl)=CC(Cl)=CN1C2c1ccc(C(=O)O)cc1` (stereo not drawn) belongs -39.1% (active); to `CC(C)N1CCc2c(sc(NC(=O)Cc3ccccc3)c2C#N)C1`, -3%.
To `Cc1cc(C)cc(NC(=O)N2CCCCCCC2)c1` belongs 1.15%; to `O=C1C2C3C=CC(C3)C2C(=O)N1c1ccc(-c2nc3ccccc3c(=O)o2)cc1` (stereo not drawn), -9.8%; to `C=C(C)CNC(=S)N/N=C/c1ccccc1OCC(=O)O`, 7.3%.
Regarding `CN(C)/C=C1/Nc2ccccc2C1=O`, the activity change, negative = inhibition was -30.5% (active).
To `Cc1cc(C(F)F)n2nc(C(=O)Nc3ccc(S(=O)(=O)NC45CC6CC(CC(C6)C4)C5)cc3)nc2n1` belongs 0.756%; to `CCCCN=C1C([N+](=O)[O-])=CC=C2C1=NC1(CCCCC1)N2O`, -41.7% (active).
The value for `CCOC(=O)c1ccccc1CN1C(=O)c2ccccc2S1(=O)=O` was -1.95%.
The value for `COC(=O)C1=C(C)N(Cc2ccccc2)C2=C3C(=O)N(c4ccccc4)C(=O)C3[C@@](O)(C(=O)OC)C(=O)N2C1c1ccccc1` (stereo partly drawn) was 1.55% and 0.598%.
Regarding `Cc1nc(Nc2ccccc2F)c2nnn(Cc3ccccc3Cl)c2n1`, the activity change, negative = inhibition was 1.81%.
For the molecule `Oc1ccc2ccccc2c1N=Nc1nccs1`, the activity change, negative = inhibition was -6.8%.
Regarding `CC(c1ccccn1)N(C)C(=O)c1ccc2nc(Cc3cccc(Cl)c3)oc2c1` (stereo not drawn), the activity change, negative = inhibition was 1.38%.
On to `CCCCCCCCCc1ccc(OCCOCCOCCOCCOCCOCCOCCOCCOCCO)cc1`, for which the activity change, negative = inhibition was 0.692%.
To `CCOC(=O)c1cc2n(c1N)-c1ccccc1C2=O` belongs -30.6% (active).
Consider `NNC(=O)c1oc2nc(-c3ccccc3)cc(-c3ccco3)c2c1N`, for which the activity change, negative = inhibition is -5.04%.
The value for `COC(=O)C(C(=O)OC)[C@@H](NC=O)c1ccccc1` was 1.57%; that for `O=C(COCc1cc(-c2ccc3c(c2)OCO3)on1)N1CCN(c2cccc(Cl)c2)CC1` was -0.674%; that for `Oc1cc(O)c2c(c1)OC(c1ccc(O)c(O)c1)C(O)C2` (stereo not drawn) was -34.5% (active).
The value for `COCCNC(=O)c1ccc(Cn2c(SCC(=O)NCC3CCCO3)nc3ccc(Br)cc3c2=O)cc1` (stereo not drawn) was 0.29%; that for `CN1c2ccc([N+](=O)[O-])cc2C(C)(C)C12C=Cc1cc(C(=O)O)ccc1O2` (stereo not drawn) was 6.4%.
In the case of `CCCC(=O)N1CCC(CCC(=O)NC2CC2)CC1`, the activity change, negative = inhibition is 0.0768%.
Consider `COc1ccc(-c2c3c(=O)n(C)c(=O)n(C)c3cn2-c2cccc(OC)c2)cc1`, for which the activity change, negative = inhibition is 3.67%.
The value for `COc1ccc2[nH]cc(CCNc3cc(-c4ccccc4CN(C)C)ncn3)c2c1` was -1.84%; that for `CCOC(=O)c1ccccc1C(=O)N1CCOCCOCCOCC1` was -0.445%.
The value for `CN(C)/C=C1/C(=O)Nc2ccccc21` was 2.47%; that for `O=C(O)CCC(=O)NCc1ccc2[nH]c3c(c2c1)CCCC3` was -41.3% (active).
